Records with an inconclusive call do not appear. Calls of active or inactive are those of the source. Calls follow the shape of the dose curve; as a rule, active = well fitted curve in the direction sought with a large enough effect; inconclusive = small, poorly fitted or top-dose-only effect, or another doubt; inactive = no such curve, though single readings can be large; an effect the other way counts as inactive or inconclusive.
What was measured:
[1] = biological target: Aldehyde dehydrogenase, mitochondrial (Homo sapiens) (UniProt P05091); test: qHTS for Inhibitors of the Aldehyde Dehydrogenase Family (ALDH2) Primary screen (AID 2061308);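 also: plate controls were vehicle for no effect and reference inhibitor for full effect; nearly all actives have a fitted effect of over 55% in size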
[2] = biological target: Retinaldehyde dehydrogenase 3 (Homo sapiens) (UniProt P47895); test: qHTS for Inhibitors of the Aldehyde Dehydrogenase Family (ALDH1A3) Primary screen (AID 2061315);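 also: plate controls were DMSO vehicle for no effect and reference inhibitor for full effect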
[3] = BET inhibitor-based combinations targeting novel dependencies in MECOM-rearranged (r) AML: MV-4-11 cell line (AID 2202233); also: nearly all actives have a fitted effect of over 45% in size; also: potency is read from the fitted curve at half-maximal effect
Outline: (§1)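 Seeding density was 500 cells/well, and drug exposure lasted 48 hr under standard culture conditions. Read-out used CellTiter-Glo reagent with a 15 min room-temperature incubation before luminescence measurement; AUC and Z-AUC summarize the normalized responses.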

[4] = BET inhibitor-based combinations targeting novel dependencies in MECOM-rearranged (r) AML: HNT-34 cell line (AID 2202234); also: nearly all actives have a fitted effect of over 35% in size; also: potency is read from the fitted curve at half-maximal effect
Outline: as §1

[5] = BET inhibitor-based combinations targeting novel dependencies in MECOM-rearranged (r) AML: UCSD-AML1 cell line (AID 2202235); also: nearly all actives have a fitted effect of over 40% in size; also: potency is read from the fitted curve at half-maximal effect
Outline: as §1

[6] = BET inhibitor-based combinations targeting novel dependencies in MECOM-rearranged (r) AML: SET-2 cell line (AID 2202231); settings: SET-2 AML cells viability, CellTiter-Glo luminescence, 48 h; viability: stronger effect = lower value, concentration not given here; also: nearly all actives have a fitted effect of over 35% in size; also: potency is read from the fitted curve at half-maximal effect;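 as to viability: plate controls were DMSO treated cells for no effect and wells without cells for full effect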
Outline: (§2)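 Readout: CellTiter-Glo luminescence. Exposure: 48 h, 11 concentrations, 500 cells/well. Metric: AUC and within-line Z-AUC after DMSO/empty-well normalization.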

[7] = BET inhibitor-based combinations targeting novel dependencies in MECOM-rearranged (r) AML: OCI-AML3 cell line (AID 2202232); settings: Potency: OCI-AML3 viability; also: nearly all actives have a fitted effect of over 35% in size; also: potency is read from the fitted curve at half-maximal effect
Outline: as §2

[8] = BET inhibitor-based combinations targeting novel dependencies in MECOM-rearranged (r) AML: AML-191 cell line (AID 2202236; also: nearly all actives have a fitted effect of over 35% in size; also: potency is read from the fitted curve at half-maximal effect)
Outline: as §2

[9] = BET inhibitor-based combinations targeting novel dependencies in MECOM-rearranged (r) AML: AML-194 cell line (AID 2202237; also: nearly all actives have a fitted effect of over 40% in size; also: potency is read from the fitted curve at half-maximal effect)
Outline: as §2

CC(C)(C)Cn1c(N)nc2ccc(-c3[nH]c(C(C)(C)C)nc3-c3ccc(F)cc3)nc21
inactive: Potency [1] | Potency [2] | Potency [5]
active: Potency [3] 18.6 µM | Potency [4] 23.5 µM

CCC(C)/C=C(C)/C=C/C1=CC2=C(Cl)C(=O)C(C)(OC(C)=O)C(=O)C2=CN1C(CC(=O)O)C(=O)O (centres undefined)
inactive: Potency [1] | Potency [2]

CC1=CC[C@]2(C(=O)O[C@@H]3O[C@H](CO[C@@H]4O[C@H](CO)[C@@H](O[C@@H]5O[C@@H](C)[C@H](O)[C@@H](O)[C@H]5O)[C@H](O)[C@H]4O)[C@@H](O)[C@H](O)[C@H]3O)CC[C@]3(C)C(CCC4[C@@]5(C)C[C@@H](O)[C@H](O)[C@@](C)(CO)C5CC[C@]43C)C2C1C (some centres undefined)
inactive: Potency [1] | Potency [2]

CS(=O)(=O)N1CCC(NC(=O)c2[nH]ncc2NC(=O)c2c(Cl)cccc2Cl)CC1
active: Potency [6] 2.35 µM | Potency [7] 1.48 µM | Potency [4] 2.09 µM | Potency [5] 1.48 µM | Potency [8] 1.18 µM | Potency [9] 1.86 µM
inactive: Potency [1] | Potency [2]

Cc1cc2c(cc1C1(c3ccc(C(=O)O)cn3)CC1)C(C)(C)CCC2(C)C
inactive: Potency [1] | Potency [2] | viability [6] 114% | Potency [4] | Potency [5] | Potency [8] | Potency [9]
active: Potency [3] 0.0209 µM

CC(C)n1nc(-c2cc3cc(O)ccc3[nH]2)c2c(N)ncnc21
active: Potency [6] 2.09 µM | Potency [7] 1.86 µM | Potency [3] 0.417 µM | Potency [4] 0.372 µM | Potency [5] 0.332 µM | Potency [8] 0.934 µM | Potency [9] 0.417 µM
inactive: Potency [1]

CCN(CC)CCCCNc1ncc2cc(-c3cc(OC)cc(OC)c3)c(NC(=O)NC(C)(C)C)nc2n1
active: Potency [6] 20.9 µM | Potency [3] 11.8 µM | Potency [4] 8.33 µM | Potency [8] 18.6 µM | Potency [9] 16.6 µM

CC(=O)NC(Cc1c[nH]c2ccccc(=O)c12)C(=O)O (centres undefined)
inactive: Potency [2]

O=c1[nH]c(=O)n(C2CCCO2)cc1F (centres undefined)
inactive: viability [6] 111% | Potency [7] | Potency [4] | Potency [5] | Potency [8] | Potency [9]
active: Potency [3] 20.9 µM

C=C1C(O)C(O)C2(CC3C(C)=CCC4C(C)(C(=O)O)CCCC34C)OC2C1O (centres undefined)
inactive: Potency [2]

CC(=O)Oc1cc2c(s1)CCN([C@H](C(=O)C1CC1)c1ccccc1F)C2
inactive: Potency [2]

CC1=C(C)C(=O)C(C(CCCCCC(=O)O)c2ccccc2)=C(C)C1=O (centres undefined)
inactive: viability [6] 93.3% | Potency [3] | Potency [5] | Potency [8] | Potency [9]

O=C(O)c1ccc2cc(-c3ccc(O)c(C45CC6CC(CC(C6)C4)C5)c3)ccc2c1
active: Potency [6] 0.59 µM | Potency [7] 0.525 µM | Potency [3] 0.934 µM | Potency [4] 1.05 µM | Potency [8] 0.934 µM | Potency [9] 1.05 µM

Oc1c(Cl)cc(Cl)c2cccnc12
active: Potency [6] 8.33 µM | Potency [7] 16.6 µM | Potency [3] 11.8 µM | Potency [4] 4.17 µM | Potency [5] 5.25 µM | Potency [8] 8.33 µM | Potency [9] 8.33 µM

O=C(NCC1CCCCN1)c1cc(OCC(F)(F)F)ccc1OCC(F)(F)F (centres undefined)
inactive: viability [6] 112% | Potency [3] | Potency [4] | Potency [9]

O=[N+]([O-])c1ccc(Nc2ccccc2-c2ccccc2)c2nonc12
active: Potency [6] 20.9 µM | Potency [3] 26.3 µM | Potency [4] 23.5 µM | Potency [8] 20.9 µM
inactive: Potency [5]

c1cc(-c2sc(-c3ccncc3)c(-c3ccncc3)c2-c2ccncc2)ccn1
inactive: viability [6] 103% | Potency [7] | Potency [5] | Potency [8] | Potency [9]

NC(=O)c1ncn([C@@H]2O[C@H](CO)[C@@H](O)[C@H]2O)c1N
inactive: viability [6] 114% | Potency [3] | Potency [4] | Potency [5] | Potency [8] | Potency [9]

Cc1cc(OCCCS(C)(=O)=O)cc(C)c1-c1cccc(COc2ccc3c(c2)OC[C@H]3CC(=O)O)c1
inactive: viability [6] 98.7% | Potency [3] | Potency [4] | Potency [8] | Potency [9]

O=C1NCCc2[nH]c(-c3ccncc3)cc21
active: Potency [3] 1.86 µM | Potency [4] 3.32 µM | Potency [5] 2.63 µM | Potency [8] 1.66 µM | Potency [9] 2.63 µM

COC(=O)C1C2CC3c4[nH]c5cc(OC)ccc5c4CCN3CC2CC(OC(=O)c2cc(OC)c(OC)c(OC)c2)C1OC (centres undefined)
active: Potency [3] 20.9 µM
inactive: Potency [5]

COC(=O)C1=C(C)NC(C)=C(C(=O)OCCCN2CCC(c3ccccc3)(c3ccccc3)CC2)C1c1cccc([N+](=O)[O-])c1 (centres undefined)
active: Potency [6] 18.6 µM | Potency [3] 10.5 µM | Potency [4] 18.6 µM | Potency [5] 14.8 µM | Potency [8] 26.3 µM | Potency [9] 20.9 µM

Source: PubChem BioAssay (NCATS)
